SW480 rerep = induces DNA re-replication in SW480 colon adenocarcinoma cells; hit rate 1.8% among 340,000; SW480 DNA re-replication, Hoechst DNA content imaging, 48 h; AID 624297; Potency, µM (series often up to 46.1 µM), for inactives: top-dose re-replication activation, actives largely listed as activators; further: % of control where 0% means no effect; nearly all actives have a fitted effect of over 55% in size
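Per well, 250 cells were exposed to pinned compound for 48 hr. Nuclear DNA was visualised with Hoechst (40 min, 37 C) and total object intensity recorded by fluorescence scanning.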
Mito fusion yeast = inhibitors of mitochondrial division or activators of mitochondrial fusion. S. cerevisiae fusion-defective mutant growth rescue, CellTiterGlo 48 h. AID 485298. hit rate 0.23% among 320,000. Potency, µM (series often up to 46.1 µM), for inactives: at the top dose growth rescue (activation), most hits filed as activators; further: % of control where 0% means no effect; nearly all actives have a fitted effect of over 45% in size
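Compounds are tested for their ability to restore growth of mitochondrial fusion-defective yeast strains at non-permissive 37C in YPEG medium over 48 hours. Viability is quantified by luciferase luminescence.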
MCF10A rereplic = inducers of DNA re-replication in MCF 10A breast cells. Potency, µM (doses to about 46.1 µM), for inactives: at the top dose activity, positive = re-replication, usual class: activators. hit rate 2.9% among 350,000. MCF 10A DNA re-replication, Hoechst nuclear intensity, 48 h; further: % of control where 0% means no effect; nearly all actives have a fitted effect of over 50% in size
a7 integrin act = activators of alpha7 integrin expression for muscular dystrophy | hit rate 0.064% among 350,000 | alpha7betagal myoblasts, beta-gal FDG fluorescence, 48 h | AID 624291 | Potency, µM (doses to about 38.3 µM), without a hit: at the highest dose activation, hits mostly activators;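 further: 100% = response of the positive control SU9516; nearly all actives have a fitted effect of over 60% in size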
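Alpha7betagal+/- myoblasts (passage 13) were plated 16-24 hr, then exposed to compounds (1:260 dilution of DMSO stock) for 48 hours at 37C. After MPER lysis, β-galactosidase reporter activity was read as FDG fluorescence (ex 480/em 540) after 30 minutes.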
AT treatment = potential ataxia-telangiectasia treatment; F2112 A-T fibroblasts, KAP-1 phosphorylation AlphaLISA; neocarzinostatin DNA damage 30 min before lysis; Potency, µM (highest dose often 57.5 µM), for the others: top-dose activation, usual class: activators; hit rate 0.19% among 320,000; further: % of control where 0% means no effect; nearly all actives have a fitted effect of over 45% in size
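hTERT-immortalized A-T patient fibroblasts (F2112), 500 cells/well in OPTI-MEM, 1% FBS, got compounds for 60 min, then NCS for 30 min at 37C. Lysates were then assayed for phospho-KAP-1 by AlphaLISA (anti-pKAP1 donor, anti-KAP1 acceptor beads), 6 hr at 25C.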
The depositor's hits bear a star; ? = inconclusive; nt = not tested or not shown; [ ] = dose if it differs, or a comment. The list is not random: actives were taken first. Their share in the collection is about 4.2%. The call rests on the fitted dose curve; in most records, active means well fitted activation curve with a large enough effect; inconclusive means small, poorly fitted or top-dose-only effect; inactive means no such curve, though single readings can be large or run the other way. Potency means the concentration at half of the fitted maximal effect.

SMILES | SW480 rerep | Mito fusion yeast | MCF10A rereplic | a7 integrin act | AT treatment
O=C(NCCN1C(=O)S/C(=C\c2ccccc2Cl)C1=O)C1=COCCO1 | ? | 7.4% | 7.31µM* | -40.9% | 3.2%
N/C(=N\NC(=O)c1ccc(F)cc1)c1cc2ccccc2oc1=O | 0.7% | 1.9% | -2.9% | -24.8% | -0.3%
COc1cc(C2CC(=O)c3c([nH]c(C(=O)OC4CCCCC4)c3C)C2)cc(OC)c1OC (stereo not drawn) | nt | -0.5% | nt | nt | nt
CCCCN(C(=O)c1cc(Cl)nc2ccccc12)c1c(N)n(Cc2ccccc2)c(=O)[nH]c1=O | -3.2% | 11.8% | -1.1% | 1.7% | 9.9%
COc1cccc2sc(N(CCCN(C)C)C(=O)c3ccc(S(=O)(=O)N4CCc5ccccc5C4)cc3)nc12 | ? | -12.7% | ? | -48.2% | 6.9%
CCN(Cc1ccccc1)S(=O)(=O)c1ccc(C(=O)N(CCCN(C)C)c2nc3cc(C)cc(C)c3s2)cc1 | -13.8% | -16.5% | 23.1µM* | -69.2% | 3.2%
CCOC(=O)CN1C=C(c2ccc3ccccc3n2)C(C[N+](=O)[O-])c2ccccc21 (stereo not drawn) | ? | 4.6% | 16.4µM* | -18.4% | nt
CCCCCCCCNc1ncnc2[nH]ncc12 | 11.1% | nt | ? | -31.8% | nt
COc1ccc(CCn2c(=N)c(C(=O)NC3CCCC3)cc3c(=O)n4ccccc4nc32)cc1 | 23.1µM* | 1.7% | 20.6µM* | -43.0% | -9.1%
CC(Oc1ccc(Cl)cc1Cl)c1nc(-c2ccc(NC(=O)c3cccnc3)cc2)no1 (stereo not drawn) | -2.5% | 19.5% | 27.4% | -51.6% | -9.2%
O=C(NN1C(=O)c2ccccc2NC1c1ccc([N+](=O)[O-])o1)c1ccc(Br)cc1 (stereo not drawn) | ? | 24.2% | 9.2µM* | -32.9% | 5.3%
CC(=O)c1cccc(Nc2c3c(nc4ccccc24)CCC3)c1 | 5.8µM* | -2.6% | ? | -9.9% | 37.1%
O=C(O)c1ccc(Sc2nnnn2-c2ccccc2)c([N+](=O)[O-])c1 | -7.1% | 2.2% | 14.3% | 4.0% | -1.0%
CCCN(Cc1ccccc1)C(=S)NC(=O)c1ccccc1[N+](=O)[O-] | -4.4% | -3.5% | 3.1% | 5.1% | -1.4%
COC(=O)c1ccc(Sc2nnnn2-c2ccccc2)c([N+](=O)[O-])c1 | 10.3µM* | -6.7% | ? | -12.8% | 6.0%
CCCn1c2ccccc2c2nc3ccccc3nc21 | ? | 0.6% | 22.4µM* | 21.1% | 12.3%
CCCCC(CC)COC(=O)CC(C(=O)OCC(CC)CCCC)S(=O)(=O)O (stereo not drawn) | -5.7% | nt | ? | nt | nt
Cc1c(C(=O)NNC(=O)c2csc(N3CCOCC3)n2)oc2ccccc12 | 0.9% | 4.8% | 14.6µM* | -12.3% | -5.1%
CCOc1cc2nc(-c3ccc(OC)c(OC)c3)nc(N3CCOCC3)c2cc1OC | 23.1µM* | ? | ? | -17.1% | 2.0%
COc1ccccc1Nc1cc2cc(Br)ccc2c(=O)[nH]1 | ? | nt | 20.6µM* | -9.8% | nt
O=C(COc1ccccc1)N(Cc1cccc(F)c1)C1CCS(=O)(=O)C1 (stereo not drawn) | 4.9% | -4.3% | 4.4% | ? | 12.9%
Cc1cc2nc(Sc3c([N+](=O)[O-])nc(C)n3Cc3ccccc3)[nH]c2cc1C | ? | -3.9% | 20.6µM* | -55.6% | 1.6%
COC(=O)c1[nH]c2c(c1C)C(=O)CC(c1cc(OC)ccc1OC)C2 (stereo not drawn) | ? | -1.4% | 8.2µM* | 7.5% | -9.5%
CCOc1cc(/C=C2\SC(=Nc3ccc(CC)cc3)NC2=O)ccc1OCC(=O)O | ? | -8.5% | 18.4µM* | ? | 6.7%
O=C(N/N=C/C(Br)=C\c1ccccc1)c1ccc2nc[nH]c2c1 | ? | -0.1% | 23.1µM* | -31.6% | 17.9%
SMILES | SW480 rerep | Mito fusion yeast | MCF10A rereplic | a7 integrin act | AT treatment
Cc1ccc(OCCCCN2CCc3ccccc3C2)c(C)c1 | ? | -0.5% | 25.5% | -11.9% | 35.5µM*
O=C(O)CCC(=O)Nc1cccc(-c2nc3ccccc3o2)c1 | -13.8% | 0.2% | -4.6% | 0.0% | 21.1%
CSc1ccccc1NC(=O)CN(C)C(=O)COc1cccc2cccnc12 | 5.8µM* | nt | ? | -10.9% | -7.7%
O=C(CSc1nc(-c2ccccc2)c(-c2ccccc2)[nH]1)NCc1ccco1 | 11.6µM* | 1.4% | 14.6µM* | -18.8%[7.66 µM] | 0.8%
COc1ccc(NC(=O)Nc2nccs2)cc1 | 11.6µM* | 0.5% | ? | -7.6% | -1.3%
CCc1ccc(C(=O)NNC(=O)CN2C(=O)NC(CC)(c3ccccc3)C2=O)cc1 (stereo not drawn) | -579.4% | -19.0% | 6.9% | 30.7% | -1.8%
CN1C2CCC1CC(NC(=O)CSCc1ccc(Cl)cc1Cl)C2 (stereo not drawn) | ? | -3.4% | ? | -12.4% | 10.6%
c1ccc(Cc2nc3ccccc3s2)cc1 | ? | nt | -8.3% | 5.1% | nt
COc1cc(/C=N/Nc2nc(Nc3ccccc3)nc(-n3nc(C)cc3C)n2)cc(OC)c1OC | ? | 1.6% | 14.6µM* | -50.3% | -4.2%
COc1ccc(C2CC(c3ccccc3)=NN2c2ccccc2)c(C(=O)O)c1OC (stereo not drawn) | ? | 1.7% | 18.4µM* | 13.5% | ?
O=C(NCC1(N2CCOCC2)CCCCC1)c1ccc(Cl)c(S(=O)(=O)NCc2ccco2)c1 | 2.5% | 1.0% | 7.0% | 11.8% | 1.1%
CCCn1c(SCC#N)nc2c(c1=O)C1(CCCC1)Cc1ccccc1-2 | 1.8% | 6.2% | ? | -2.9% | 2.7%
CCc1cc2c(-c3ccccc3)cc(=O)oc2cc1OC(C)C(=O)O (stereo not drawn) | -5.0% | 2.0% | 4.5% | -38.2% | 5.0%
O=C(N/N=C/c1c[nH]c2ccccc12)c1cc(Cl)ccc1O | -8.2% | -16.5% | -0.4% | ? | 1.5%
CCCCN(C)C(=S)Nc1ccc2nc3n(c(=O)c2c1)CCCCC3 | -7.5% | 0.5% | ? | -13.0% | -0.2%
CC1=CC(=O)C(C(C)C)=CC1=NC(=O)c1ccc(C)cc1 | 5.5% | 0.1% | -0.7% | -7.8% | 0.3%
CCOc1ccc(C(=O)CCN2CCCCCC2)cc1 | ? | -1.4% | 3.26µM* | -62.1% | -0.1%
COC(=O)[C@H](C)N(Cc1ccc(Cl)c(Cl)c1)S(=O)(=O)CCNC1CCCC1 | ? | nt | 7.2% | -14.4% | -2.9%[11.5 µM]
CCCCS(=O)(=O)N1CCCC(C(=O)NCC2CCCO2)C1 (stereo not drawn) | -0.2% | 1.3% | ? | 4.9% | 3.5%
C=CCN1C(=O)N(/C=C/C)c2cccc3cccc1c23 | 4.9% | 6.4% | 20.6µM* | 13.2% | 9.7%
Cc1ccc(N(CC(=O)Nc2ccc(-c3nc4ccc(C)cc4s3)cc2)S(C)(=O)=O)cc1 | ? | 2.0% | 16.4µM* | -15.1% | -5.3%

Screening results (PubChem)
